Data published in ChEMBL document CHEMBL1157539, “Thousands of chemical starting points for antimalarial lead identification” (Nature, 2010).

Key:
Type in all cases: functional
Plasmodium falciparum [1] = experiment: GSK_TCMDC: Inhibition of Plasmodium falciparum 3D7 in whole red blood cells, using parasite LDH activity as an index of growth. Test compounds present at 2uM
Plasmodium falciparum [2] = experiment: GSK_TCMDC: Inhibition of Plasmodium falciparum Dd2 in whole red blood cells, using parasite LDH activity as an index of growth. Test compounds present at 2uM
HepG2 = experiment: GSK_TCMDC: Percent inhibition of human HepG2 cell line. Test compounds present at 10uM.

COc1cc(Cc2cnc(N)nc2N)cc(OC)c1OC [TRIMETHOPRIM]
Inhibition (Plasmodium falciparum [1]): 88% | Inhibition (Plasmodium falciparum [2]): 2% | Inhibition (HepG2): 0%

CCC1(C)N=C(N)N=C(N)N1c1ccccc1.Cl (stereo not given)
Inhibition (Plasmodium falciparum [1]): 98% | Inhibition (Plasmodium falciparum [2]): 0% | Inhibition (HepG2): 6%

Cc1nc(-c2ccc(C(F)(F)F)cn2)sc1C(=O)N1CCc2cc3nccc(N4CCN5CCC[C@H]5C4)c3cc21.Cl
Inhibition (Plasmodium falciparum [1]): 100% | Inhibition (Plasmodium falciparum [2]): 72% | Inhibition (HepG2): 5%

CC(C)(CC1CCCCC1)NC(=O)[C@H](CC1CCCCC1)Nc1ccc(C#N)c2ccccc12.O=C(O)C(F)(F)F
Inhibition (Plasmodium falciparum [1]): 98% | Inhibition (Plasmodium falciparum [2]): 52% | Inhibition (HepG2): 14%

CC(=O)c1ccc(-c2ccc(C(=O)NCCCCN3CCC(c4ccc5c(c4O)CCCC5)CC3)cc2)cc1
Inhibition (Plasmodium falciparum [1]): 100% | Inhibition (Plasmodium falciparum [2]): 83% | Inhibition (HepG2): 87%

Cc1cc(N2CCN(C)CC2)nc2ccc(NC(=O)Cc3cccc(C(F)(F)F)c3)cc12
Inhibition (Plasmodium falciparum [1]): 99% | Inhibition (Plasmodium falciparum [2]): 51% | Inhibition (HepG2): 26%

Cc1cc(=NN=Cc2cccc(F)c2)c2cc(F)ccc2[nH]1
Inhibition (Plasmodium falciparum [1]): 100% | Inhibition (Plasmodium falciparum [2]): 99% | Inhibition (HepG2): 7%

O=C(CSc1nc2ccccc2c(=O)n1C1CC1)Nc1cc(C(F)(F)F)ccc1Cl
Inhibition (Plasmodium falciparum [1]): 97% | Inhibition (Plasmodium falciparum [2]): 96% | Inhibition (HepG2): 5%

CCN(CC)CCCNc1ncc2c(-c3ccc(NC(=O)Nc4cc(C(F)(F)F)ccc4F)c(F)c3)nn(C)c2n1.O=C(O)C(F)(F)F
Inhibition (Plasmodium falciparum [1]): 94% | Inhibition (Plasmodium falciparum [2]): 68% | Inhibition (HepG2): 100%

CCN(CC)c1nc(N)c2c(N)nc3c(c2c1C#N)C(=O)CN3Cc1ccccc1
Inhibition (Plasmodium falciparum [1]): 96% | Inhibition (Plasmodium falciparum [2]): 96% | Inhibition (HepG2): 26%
